In PubChem BioAssay one finds composite z-score and z-score data, which are given here for five compounds.

Test [1] can be described thus: compounds binding Alexa647 anti-His antibody – biochemical, small-molecule microarray, 635 nm fluorescence, artefact control for SMM control protein annotation, primary screen (AID 1128).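 Further: score merges feature fluorescence with signal-to-noise for each printed compound spot.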 The note with it: higher = more signal.
Test [2] has as its system Human papillomavirus type 1a E7 protein (residues 1-88). The test can be described thus: HPV1a E7 small-molecule binders, primary screen, biochemical, small-molecule microarray, residues 1-88, 635 nm (AID 1129). The following applies: small-molecule microarray binding, fluorescence 635 nm; higher = more signal.
For test [3], the target named is Focal adhesion kinase 1 (Homo sapiens) (UniProt Q05397). The test can be described thus: PTK2 protein binding on printed compound slides – biochemical, small-molecule microarray, 635/667 nm fluorescence, BSA, DTT, primary screen (AID 1130).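 Further: composite of spot emission at 667 nm and signal to noise over triplicate slides.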 The following applies: 635 nm fluorescence, higher = more signal.
Chain of Focal adhesion kinase 1 (Homo sapiens) (Q05397 whole entry, looked up): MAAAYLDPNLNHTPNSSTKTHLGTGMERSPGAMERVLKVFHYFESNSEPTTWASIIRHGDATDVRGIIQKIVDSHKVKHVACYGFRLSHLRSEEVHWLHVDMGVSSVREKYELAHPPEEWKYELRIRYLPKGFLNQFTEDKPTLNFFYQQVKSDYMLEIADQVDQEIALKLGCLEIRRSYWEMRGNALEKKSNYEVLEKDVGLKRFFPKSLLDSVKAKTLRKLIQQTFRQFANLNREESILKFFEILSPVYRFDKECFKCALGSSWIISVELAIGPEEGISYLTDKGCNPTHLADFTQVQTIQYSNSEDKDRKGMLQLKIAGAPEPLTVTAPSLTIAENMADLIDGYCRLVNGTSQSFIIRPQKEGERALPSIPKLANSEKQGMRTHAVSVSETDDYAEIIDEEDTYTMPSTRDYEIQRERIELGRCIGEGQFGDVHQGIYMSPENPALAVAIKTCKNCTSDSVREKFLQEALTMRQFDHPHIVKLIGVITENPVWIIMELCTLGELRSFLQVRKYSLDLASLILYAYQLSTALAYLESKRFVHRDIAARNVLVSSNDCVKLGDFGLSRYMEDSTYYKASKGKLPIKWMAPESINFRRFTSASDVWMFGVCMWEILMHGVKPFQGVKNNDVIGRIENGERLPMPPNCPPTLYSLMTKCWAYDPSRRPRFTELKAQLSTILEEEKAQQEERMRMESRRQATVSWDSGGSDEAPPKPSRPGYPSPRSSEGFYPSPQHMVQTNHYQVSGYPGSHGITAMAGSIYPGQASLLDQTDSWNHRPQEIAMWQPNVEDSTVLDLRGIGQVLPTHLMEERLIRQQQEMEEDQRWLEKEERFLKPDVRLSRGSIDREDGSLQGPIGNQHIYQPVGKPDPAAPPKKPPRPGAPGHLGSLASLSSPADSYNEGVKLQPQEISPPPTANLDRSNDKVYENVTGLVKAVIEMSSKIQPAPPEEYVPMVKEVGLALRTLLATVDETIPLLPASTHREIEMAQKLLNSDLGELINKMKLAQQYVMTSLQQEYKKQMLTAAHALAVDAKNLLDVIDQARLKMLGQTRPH
Test [4] has as its system Fibrinogen (Alexa647-labelled). The test can be described thus: Alexa647-fibrinogen binding to printed small molecules – biochemical, small-molecule microarray, 635/667 nm fluorescence, artefact control for SMM control-protein annotation, profiling panel (AID 1131).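 Further: z-score merges 667 nm fluorescence with per-spot signal-to-noise over triplicate slides.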 The following applies: fibrinogen-A647 binding fluorescence, higher = more signal.
In test [5] the target is Follistatin (Homo sapiens) (UniProt P19883). The test can be described thus: FST protein binding to printed compounds – biochemical, small-molecule microarray, 635/667 nm fluorescence, primary screen (AID 1132). The note with it: 635 nm fluorescence, higher = more signal.
Chain of Follistatin (Homo sapiens) (P19883 whole entry, looked up): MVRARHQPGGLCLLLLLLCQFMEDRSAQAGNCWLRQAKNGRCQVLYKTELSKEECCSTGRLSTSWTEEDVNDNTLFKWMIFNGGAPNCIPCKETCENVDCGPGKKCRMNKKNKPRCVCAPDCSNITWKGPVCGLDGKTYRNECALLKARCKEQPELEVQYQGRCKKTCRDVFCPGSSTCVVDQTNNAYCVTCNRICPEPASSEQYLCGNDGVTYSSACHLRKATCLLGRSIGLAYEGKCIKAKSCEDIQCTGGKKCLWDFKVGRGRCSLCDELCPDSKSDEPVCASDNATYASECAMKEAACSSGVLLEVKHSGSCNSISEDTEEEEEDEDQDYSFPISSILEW
In test [6] the target is Fibroblast growth factor 2 (Homo sapiens) (UniProt P09038). The test can be described thus: basic fibroblast growth factor binding to printed compounds – biochemical, small-molecule microarray, 635/667 nm fluorescence, primary screen (AID 1133). The note with it: FGF2, fluorescence 635/667, higher = more signal.
Chain of Fibroblast growth factor 2 (Homo sapiens) (P09038 whole entry, looked up): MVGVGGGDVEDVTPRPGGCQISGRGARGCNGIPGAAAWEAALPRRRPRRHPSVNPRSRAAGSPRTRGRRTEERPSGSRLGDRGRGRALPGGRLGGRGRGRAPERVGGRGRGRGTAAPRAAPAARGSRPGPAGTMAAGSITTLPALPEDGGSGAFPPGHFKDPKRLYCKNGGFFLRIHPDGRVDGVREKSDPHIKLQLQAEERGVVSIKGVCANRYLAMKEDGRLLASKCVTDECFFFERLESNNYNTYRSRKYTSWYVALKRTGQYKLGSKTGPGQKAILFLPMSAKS
A short description of test [7]: JC-1 mitochondrial potential readout, lung cancer cells – cell-based, A549, JC-1 fluorescence, basal, 24 h, 100 nL, profiling panel (AID 1138).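 Further: A549 lung adenocarcinoma cells under basal conditions with no added stimulus; test concentration not given here.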 The note with it: higher = more signal.
The next test relates to Lefty1. The test can be described thus: Lefty1 protein binding to printed compounds – biochemical, small-molecule microarray, 635/667 nm fluorescence, primary screen (AID 1139). The following applies: fluorescence 635/667, higher = more signal.
Test [8] relates to wheat germ agglutinin (Triticum aestivum), Alexa647-labelled. The test can be described thus: Alexa647-WGA lectin binding to printed small molecules – biochemical, small-molecule microarray, 635/667 nm fluorescence, artefact control for SMM control-protein annotation, profiling panel (AID 1140).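 Further: score merges 667 nm feature emission with signal to noise over triplicate slides.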 The following applies: WGA-A647 binding, 635 nm fluorescence, higher = more signal.
For test [9], the target named is Luciferin 4-monooxygenase (Photinus pyralis) (UniProt P08659). The test can be described thus: inhibition of purified Photinus pyralis luciferase – biochemical, luminescence, purified enzyme, 2006 set, primary screen (AID 1141).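 Further: cell-free assay with purified firefly luciferase at 100 ng per well in PBS; test concentration not given here.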 The following applies: purified firefly luciferase, SteadyGlo luminescence, 30 min; higher = more signal, called active from +8 up or from −8 down.
Chain of Luciferin 4-monooxygenase (Photinus pyralis) (P08659 whole entry, looked up): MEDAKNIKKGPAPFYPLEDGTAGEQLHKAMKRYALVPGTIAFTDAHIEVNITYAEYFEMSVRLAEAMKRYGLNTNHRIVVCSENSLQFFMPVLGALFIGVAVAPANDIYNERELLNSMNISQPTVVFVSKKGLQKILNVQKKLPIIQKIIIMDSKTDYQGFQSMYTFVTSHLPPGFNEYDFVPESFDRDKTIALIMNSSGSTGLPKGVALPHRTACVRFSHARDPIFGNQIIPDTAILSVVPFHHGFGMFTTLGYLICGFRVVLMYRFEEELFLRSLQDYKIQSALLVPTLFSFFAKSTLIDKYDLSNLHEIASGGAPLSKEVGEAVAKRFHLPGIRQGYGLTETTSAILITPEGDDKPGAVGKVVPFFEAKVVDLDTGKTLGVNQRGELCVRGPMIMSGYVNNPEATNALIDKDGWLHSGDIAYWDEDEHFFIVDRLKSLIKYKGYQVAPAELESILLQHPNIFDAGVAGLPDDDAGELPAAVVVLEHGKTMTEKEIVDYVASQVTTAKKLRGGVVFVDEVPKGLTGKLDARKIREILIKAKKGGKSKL

In test [10] the test system is Wnt5a (protein binding on small-molecule microarray). The test can be described thus: small molecules binding Wnt5a protein – biophysical, small-molecule microarray, 635/667 nm fluorescence, primary screen (AID 1142).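 Further: fluorescence read at 667 nm with signal to noise per printed feature.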 The following applies: 635 nm fluorescence, higher = more signal.
Test [11] in a line: ATP-based viability of Huh7 replicon cells – cell-based, CellTiter-Glo luminescence, basal, 48 h, cytotoxicity control for HCV replication inhibitor project, primary screen (AID 1143).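 Further: Huh7 hepatoma cells carrying a hepatitis C replication reporter with no stimulus; test concentration not given here.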 The following applies: higher = more signal, called active from +8 up or from −8 down. For orientation: In antiviral work, replicon cells carry a viral genome segment that copies itself.
Test [12] is described as follows: Pseudomonas biofilm growth suppression – PAO1 strain, BacTiter-Glo luminescence, LB-PBS, primary screen (AID 1144). The following applies: P. aeruginosa PAO1 biofilm, 12 h, higher = more signal.
A short description of test [13]: basal CRE-LacZ reporter activity in PC12 – cell-based, unstimulated, primary screen (AID 1145). The following applies: no forskolin, luminescence, 4.5 h, higher = more signal, called active from +8 up or from −8 down.
Test [14] is described as follows: forskolin-driven CRE-LacZ activity in PC12 – cell-based, CRE-LacZ reporter, forskolin-stimulated, primary screen (AID 1146).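 Further: PC12 cells with 6xCRE LacZ reporter stimulated by forskolin 10 µM; beta-galactosidase reporter signal reflecting CREB driven transcription.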 The note with it: luminescence, 4.5 h, higher = more signal, called active from +8 up or from −8 down.
Test [15] concerns the target Streptavidin (Streptomyces avidinii) (UniProt P22629). The test can be described thus: compounds binding control protein streptavidin – biophysical, small-molecule microarray, 635/667 nm fluorescence, artefact control for SMM compound annotation, primary screen (AID 1147).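 Further: signal reflects streptavidin binding to arrayed compounds as a control protein.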 The following applies: higher = more signal.
Test [16] is described as follows: probe aInhba binding on compound microarray – biochemical, small-molecule microarray, 635/667 nm fluorescence, primary screen (AID 1148).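 Further: score merges 667nm spot fluorescence with signal-to-noise for antibody binding to printed compounds.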 The note with it: higher = more signal.
The target of test [17] is Torsin-1A (Homo sapiens) (UniProt O14656). The test can be described thus: TOR1A wild-type binding on microarray – cell lysate, small-molecule microarray, lysate, 635/667 nm, primary screen (AID 1149). The note with it: COS7 hTOR1A-WT lysate, 635 nm fluorescence, higher = more signal.
Chain of Torsin-1A (Homo sapiens) (O14656 whole entry, looked up): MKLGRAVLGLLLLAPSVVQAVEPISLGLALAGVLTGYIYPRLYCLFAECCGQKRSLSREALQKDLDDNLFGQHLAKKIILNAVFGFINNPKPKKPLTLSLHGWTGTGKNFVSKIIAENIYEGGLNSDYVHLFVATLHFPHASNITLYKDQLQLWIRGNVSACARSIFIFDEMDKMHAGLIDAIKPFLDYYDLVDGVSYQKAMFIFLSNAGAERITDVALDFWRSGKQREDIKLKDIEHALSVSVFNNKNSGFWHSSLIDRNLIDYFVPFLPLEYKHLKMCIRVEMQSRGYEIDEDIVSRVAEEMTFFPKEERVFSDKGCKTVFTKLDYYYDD
For test [18] the target is unchanged. The test can be described thus: torsin A mutant lysate binding on microarrays – cell lysate, small-molecule microarray, COS7 lysate, 635/667 nm fluorescence, primary screen (AID 1150).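 Further: score pools 667 nm emission and signal to noise measuring lysate protein binding.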 The note with it: COS7 hTOR1A mutant lysate, 635 nm fluorescence, higher = more signal.
Test [19] concerns Sonic hedgehog protein (Shh). The test can be described thus: Sonic hedgehog microarray binding compounds – biochemical, small-molecule microarray, 635/667 nm fluorescence, primary screen (AID 1151).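 Further: Shh protein binding to compounds spotted on small-molecule microarray slides; score combines spot fluorescence intensity with signal-to-noise across triplicate slides.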 The following applies: 635 nm fluorescence, higher = more signal.

Calls of active or inactive are those of the source. Unless noted, how the calls were made is not given here.

Chain of Streptavidin (Streptomyces avidinii) (P22629 whole entry, looked up): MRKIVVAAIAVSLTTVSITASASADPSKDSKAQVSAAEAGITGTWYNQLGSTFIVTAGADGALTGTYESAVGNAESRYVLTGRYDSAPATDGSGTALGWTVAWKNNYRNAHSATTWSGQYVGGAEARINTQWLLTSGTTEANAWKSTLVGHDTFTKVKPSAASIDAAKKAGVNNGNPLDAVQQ

Turning to `CC(C)Cc1ccc(CN2CC[C@@H](NC(=O)Nc3ccccc3)C2)cc1`, the composite z-score is -0.0844 in test [1]; -1.63 in test [2]; 0.0749 in [3]; 0.494 in [4]; -0.182 in test [5]; -0.0224 in [6]. For the same compound, the composite z-score in the test with Lefty1 was 0.08; in test [8] it was 0.244; in test [10] it was 0.0405; in test [15] it was -0.0067; in test [16], -0.148; with Torsin-1A (Homo sapiens) [17], 0.257. In addition, the figures for the composite z-score (in the test with Torsin-1A (Homo sapiens) [18]; in [19]) were 0.274 and 0.826, respectively. Further, the z-score in test [7] was -0.749; in test [9] it was 0.398 (inactive); in test [11] it was -8.72 (active); in test [12] it was -0.00187 (inactive); in test [13] it was 0.757 (inactive); in test [14], -0.269 (inactive).

Regarding `COCCCNC(=O)[C@@]1(Cc2ccccc2N=[N+]=[N-])COC(c2ccc(OCCCO)cc2)=N1`, the composite z-score in [1] was 1.47; in test [2], 1.22; in test [3], 0.614; in test [4], 0.967; in [5], 0.773; in test [6], -0.186. For the same compound, the composite z-score is -0.351 in the test on Lefty1; 0.976 in [8]; 0.926 in [10]; 1.63 in [15]; 0.0184 in [16]; 0.308 in the test with Torsin-1A (Homo sapiens) [17]. Further, the values for the composite z-score (in the test with Torsin-1A (Homo sapiens) [18]; in test [19]) were 0.614 and -0.676, respectively. The z-score in test [7] was 0.961; in test [9], -2.1 (inactive); in test [11], -1.63 (inactive); in [12], 0.53 (inactive); in [13], -0.641 (inactive); in [14], -0.849 (inactive).

Regarding `O=C1C[C@@](C(=O)NCCN2CCOCC2)(c2ccc([N+](=O)[O-])cc2)[C@@H](c2ccc(CO)cc2I)N1C1CCCCC1`, the composite z-score is 1.27 in [1]; 1.24 in test [2]; 0.211 in test [3]; -0.415 in [4]; 1.15 in test [5]; 0.94 in test [6]. Further, the composite z-score with Lefty1 was 0.992; in test [8], 0.308; in [10], 0.642; in test [15], -0.0491; in test [16], -0.0468; with Torsin-1A (Homo sapiens) [17] it was -0.308. Also, the composite z-score is 0.896 in the test with Torsin-1A (Homo sapiens) [18] and 1.92 in [19]. In addition, the z-score in [7] is 1.8; in [9], 1.35 (inactive); in [11] it was -4.95 (inactive); in test [12], -1.36 (inactive); in test [13], 0.0279 (inactive); in test [14], -1.11 (inactive).

`C=C(COC)C(=O)CC[C@@H](OC(=O)c1cccnc1)c1ccc(OCCO)cc1`: the composite z-score was 0.282 in test [1]; 0.659 in test [2]; -0.157 in test [3]; 0.108 in [4]; 1.4 in test [5]; 1.78 in test [6]. The composite z-score in the test with Lefty1 is 1.21; in test [8] it was 0.237; in [10], 1.71; in test [15] it was -0.23; in test [16] it was 0.0471; with Torsin-1A (Homo sapiens) [17] it was 0.889. Moreover, the composite z-score in the test with Torsin-1A (Homo sapiens) [18] was 0.321; in [19] it was 1.54. In addition, the z-score in test [7] was 0.822; in [9] it was -3.79 (inactive); in [11], -7.08 (inactive); in test [12] it was 0.403 (inactive); in [13], 5.67 (inactive); in test [14], 0.0067 (inactive).

Take `C=CCN1C(=O)[C@@]2(CCS(=O)(=O)c3ccccc3)N=C(c3ccc(OCCCO)cc3)O[C@H]2c2ccccc21`: the composite z-score in test [1] came to 1.34; in [2] it was 1.25; in [3] it was 0.763; in [4] it was 0.884; in [5], 1.45; in [6], 1.78. Moreover, the composite z-score in the test on Lefty1 came out at 0.952; in test [8], 0.37; in [10], 0.889; in [15] it was 0.636; in test [16] it was 0.198; with Torsin-1A (Homo sapiens) [17] it was 1.16. The composite z-score with Torsin-1A (Homo sapiens) [18] came out at 0.426; in test [19], 2.07. Besides, the z-score is 0.821 in test [7]; -1.48 (inactive) in test [9]; -2.49 (inactive) in [11]; 0.369 (inactive) in [12]; -0.0808 (inactive) in test [13]; -1.28 (inactive) in test [14].
